LMNA splice mod: LMNA splicing modulation; Potency, µM (series often up to 46.1 µM), for inactives: at the highest dose ratio change, negative = inhibition, usual class: inhibitors; HeLa LMNA splicing GFP/RFP minigene ratio, 48 h; actives 0.01% (n = 200,000); AID 1487; active = well fitted inhibition curve with a large enough effect in the signal ratio, with a control signal flat, not every such curve was filed as active; inconclusive = small, poorly fitted or top-dose-only effect, or effect the other way, or a change in a side signal; the % refers to the signal ratio
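S3 HeLa cells stably expressing lamin A-EGFP splicing minigene plus DsRed2, 600 cells/well, 48 h compound exposure at 37C. Laser-scanning cytometry; analysed as GFP (500-530 nm)/RFP (575-640 nm) total intensity ratio; 0.5% DMSO vehicle.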
HPGD block: inhibitors of human 15-hydroxyprostaglandin dehydrogenase (HPGD); AID 894; purified HPGD, NADH fluorescence kinetic, PGE2 substrate; P15428; actives 4.3% (n = 150,000); Potency, µM, inactives show top-dose activity change, negative = inhibition, hits mostly inhibitors; active = well fitted inhibition curve with a large enough effect, not every such curve was filed as active; inconclusive = small, poorly fitted or top-dose-only effect, or another doubt; inactive = no such curve, though single readings can be large or run the other way
Target sequence (P15428 whole entry, looked up): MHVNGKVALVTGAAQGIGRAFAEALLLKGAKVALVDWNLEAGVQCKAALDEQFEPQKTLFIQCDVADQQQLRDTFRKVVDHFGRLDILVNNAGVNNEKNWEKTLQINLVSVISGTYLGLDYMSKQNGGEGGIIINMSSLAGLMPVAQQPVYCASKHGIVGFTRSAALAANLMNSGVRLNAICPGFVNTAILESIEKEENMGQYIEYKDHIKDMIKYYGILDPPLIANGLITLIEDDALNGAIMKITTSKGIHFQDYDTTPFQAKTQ
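20 nM HPGD preincubated 15 min at room temperature with compound in 50 mM Tris-HCl pH 8, 0.01% Tween 20. Started with 1 mM NAD+ and 30 uM prostaglandin E2; NADH fluorescence (360/450 nm) read 5 times over 30-s intervals, last minus first.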
IMPase Li cell: cell-permeable IMPase inhibitors with lithium potentiation; actives 0.35% (n = 210,000); Potency, µM (series often up to 59.4 µM), inactives show top-dose activity, negative = IMPase inhibition, actives largely listed as inhibitors; CHO-M1 cells, IP1 TR-FRET (IP-One), carbachol + lithium; AID 1457;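 note: IP1 builds up when IMPase is blocked and the TR-FRET signal falls; plate controls were basal vehicle for no effect and high inhibitor control for full effect; nearly all actives have a fitted effect of over 50% in size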
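Steps: plate 2000 CHO-M1 cells per well and culture 16–30 h; add compound and lithium; incubate 30 min, 37C; add d2-IP1 tracer and Eu cryptate anti-IP1 antibody in lysis buffer; read after 10 min at room temperature.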
Luc counter: Kinase-Glo luciferase inhibition (counter-screen) | Kinase-Glo luciferase, ATP luminescence, 8 min | Potency, µM (doses to about 38.3 µM), for inactives: at the highest dose activity change, negative = inhibition, actives largely listed as inhibitors | actives 0.28% (n = 200,000); note: nearly all actives have a fitted effect of over 60% in size
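Compound is pinned into ATP-containing buffer (10 uM ATP, imidazole pH 7.2, 7 mM MgCl2). Kinase-Glo luciferase reagent is then added. Light output is recorded following an 8-min room-temperature incubation.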
ALDH1A1 block: blocks purified human ALDH1A1 activity; P00352; Purified ALDH1A1, NADH fluorescence, propionaldehyde substrate; Potency, µM (series often up to 75.3 µM), for the others: top-dose activity, negative = inhibition, usual class: inhibitors; actives 7.3% (n = 220,000); AID 1030; active = well fitted inhibition curve with a large enough effect, not every such curve was filed as active; inconclusive = small, poorly fitted or top-dose-only effect, or another doubt; inactive = no such curve, though single readings can be large or run the other way;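 note: plate controls were no enzyme wells and a reference inhibitor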
Target sequence (P00352 whole entry, looked up): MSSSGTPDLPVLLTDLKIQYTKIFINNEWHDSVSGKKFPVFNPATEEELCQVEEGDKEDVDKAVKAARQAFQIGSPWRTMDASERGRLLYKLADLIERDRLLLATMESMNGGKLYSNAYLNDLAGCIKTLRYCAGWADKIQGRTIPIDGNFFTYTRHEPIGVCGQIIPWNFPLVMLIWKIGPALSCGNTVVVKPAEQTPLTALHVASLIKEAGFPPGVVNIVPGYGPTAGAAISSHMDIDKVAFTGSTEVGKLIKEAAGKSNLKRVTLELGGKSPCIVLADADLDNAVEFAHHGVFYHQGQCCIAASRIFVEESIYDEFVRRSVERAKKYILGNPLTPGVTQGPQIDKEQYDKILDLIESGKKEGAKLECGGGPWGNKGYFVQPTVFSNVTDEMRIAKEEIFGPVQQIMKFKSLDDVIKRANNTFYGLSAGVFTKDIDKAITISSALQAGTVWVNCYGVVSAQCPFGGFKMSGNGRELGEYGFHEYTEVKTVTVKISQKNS
An asterisk follows results filed as active; ? = inconclusive; nt = not tested or not shown; [ ] = another dose, or the depositor's remark. In the library only some 9% were active in any assay of this set; here they are far more common. Unless noted, calls come from the whole dose curve; as a rule, active = well fitted curve in the direction sought with a large enough effect; inconclusive = small, poorly fitted or top-dose-only effect, or another doubt; inactive = no such curve, though single readings can be large; an effect the other way counts as inactive or inconclusive. Unless noted, % is set by controls: 0 for no effect and ±100 for the full control effect; potency is the fitted concentration of half-maximal effect.

SMILES	LMNA splice mod	HPGD block	IMPase Li cell	Luc counter	ALDH1A1 block
CC(C)NC(=O)CN1CCC(c2ccccc2)C(O)C1 (stereo not drawn)	18%[46 µM]	nt	12%	-6%	5%
O=C(COC(=O)c1ccc(Br)o1)Nc1ncc(Cl)cc1Cl	24%[46 µM]	nt	-9%	-2%	19µM*
CCCCCCC1(C)NC(=S)N(c2ccccc2)N1 (stereo not drawn)	nt	nt	3%	3%	?
O=C(NCc1ccccc1)c1nc[nH]c1C(=O)NCc1ccccc1	2%[46 µM]	nt	14%	-1%	2.5µM*
COc1ccc(Cc2nn3c(-c4ccccc4Br)nnc3s2)cc1	?	?	23%[38.3 µM]	-2%	?
CC(Sc1nc(-c2ccccc2)cc(C(F)(F)F)n1)C(=O)NCc1ccco1 (stereo not drawn)	-4%	-11%	34%[38.3 µM]	-2%	-9%
Cc1c(C(=O)c2no[n+]([O-])c2C(=O)c2cnn(C)c2C)cnn1C	?	-16%	25%[38.3 µM]	-1%	0.89µM*
CCn1c(=O)cc(SCC(=O)NCc2cccnc2)c2ccccc21	-14%	?	10µM*	-1%	?
CCCCC(CC)CNCC(CC)CCCC (stereo not drawn)	nt	-10%	5%	nt	25µM*
COc1ccccc1OCCCCOc1ccccc1F	9%	-14%	8%[38.3 µM]	8%	5%
CN(Cc1ccco1)c1ncncc1-c1ccccc1C(F)(F)F	-4%	nt	10%	nt	-3%
COc1ccc(-c2nc(CN(Cc3cnn(C)c3)C(C)C)c(C)o2)c(OC)c1	7%[46 µM]	nt	2%	-1%	3%
O=C(c1ccc(C(=O)N2CCOCC2)s1)N1CCOCC1	17%	20µM*	25%[38.3 µM]	-1%	4%
CCC1=C2CC[C@H]3C(=O)N(c4ccccc4)C(=O)[C@H]3[C@H]2[C@@]2(Cc3ccccc3)C(=NCCc3c[nH]c4ccccc34)OC(=O)N2C1=O	nt	-10%	2%	1%	-4%
Nc1cccc(Oc2ccc3c(c2)C(=O)N(CC2CCCO2)C3=O)c1 (stereo not drawn)	nt	nt	nt	nt	8.9µM*
Cc1ccc(-c2nnn(CC(=O)N(c3cccc(F)c3)C(C(=O)NC(C)(C)C)c3ccco3)n2)o1 (stereo not drawn)	-11%[46 µM]	nt	4%	0%	?
S=c1[nH]nc(COc2ccccc2)n1/N=C/c1cccnc1	-4%	14µM*	1%	-1%	-13%
CN(C)c1ccc(NC2=C(Cl)C(=O)c3ccccc3C2=O)cc1	?	14µM*	60%	-14%	?
O=C(CCc1nnc(-c2ccccc2)o1)NCc1cc(F)ccc1F	?	nt	7%	-4%	?
Cc1ccc(NC(=O)C(Nc2ccccc2)c2ccccc2)cc1 (stereo not drawn)	-8%	-4%	5%	5%	-9%
NC1=NC(=O)CC(C(=O)NCCc2ccccc2)S1 (stereo not drawn)	14%	6%	-5%[38.3 µM]	-5%	13µM*
CCOc1cc(/C=C2\C(=O)N(CCC#N)N=C2C)ccc1OCC(N)=O	0%[46 µM]	nt	0%	-1%	-9%
Cc1ccccc1OCCNc1cc(N2CCNCC2)ccc1[N+](=O)[O-]	?	nt	2%	-1%	-15%
Cc1cc(=O)c(C(=O)O)nn1-c1ccccc1	nt	nt	-15%	4%	3%
NC(=O)COC(=O)CNC(=O)c1cc(Cl)cc([N+](=O)[O-])c1	-8%[46 µM]	nt	2%	-1%	1%
SMILES	LMNA splice mod	HPGD block	IMPase Li cell	Luc counter	ALDH1A1 block
COC(=O)CSc1nc2c(c(-c3ccco3)c1C#N)CCCC2	-1%	13µM*	-18%[38.3 µM]	8%	13µM*
N#CCSc1nc2ccccc2c(=O)n1CCCC(=O)NCc1ccco1	nt	nt	1%	-2%	-3%
O=C(NCc1cccs1)c1nn2cccnc2c1Cl	4%	?	6%[38.3 µM]	3%	2%
CC(C)(C)c1ccc(S(=O)(=O)NCc2ccc(C(=O)N3CCOCC3)cc2)cc1	5%	-11%	14%[38.3 µM]	-4%	11µM*
Cc1cc(NC(=O)CSc2ncnc3sccc23)no1	10%[46 µM]	nt	-4%	0%	-1%
COc1cc(/C=C2\SC(N)=NC2=O)ccc1OCC(=O)Nc1ccc(C)cc1	?	4.5µM*	-6%	1%	7%
N#C/C(C(=O)N1CCOCC1)=c1/s/c(=C\c2ccccn2)c(=O)n1-c1ccccc1	2%[46 µM]	nt	2%	-1%	-1%
Cc1ccc(/C([O-])=C(/C(=S)Nc2ccc(SC(F)F)cc2)[n+]2ccccc2)cc1[N+](=O)[O-]	-5%[46 µM]	nt	11%	-4%	4.5µM*
O=C(N/N=C/c1ccncc1)c1ccccc1	-3%[0.0737 µM]	-2%	4%[38.3 µM]	-9%	8%
COC(=O)c1c(NC(=O)c2ccccc2)sc(C(=O)c2ccccc2)c1C	?	-24%	?	-1%	14µM*
O=C(CCNC(=O)c1ccccc1Cl)Nc1ccc2c(c1)OCO2	-3%	-14%	22%[38.3 µM]	0%	-6%
CCN(CC(=O)NC(=O)NCc1ccco1)Cc1nc2ccccc2c(=O)[nH]1	18%	-24%	18%[38.3 µM]	-3%	10µM*
O=C(NNC(=O)c1cccc(O)c1)Nc1ccc([N+](=O)[O-])cc1	-6%[46 µM]	nt	0%	2%	?
O=C(/C=C/c1ccccc1)Nc1cccc(S(=O)(=O)Nc2ccccc2F)c1	?	2µM*	20%	0%	0.79µM*
CC(C)NC(=O)c1ccc2c(=O)n(CC3CCCO3)c(=S)[nH]c2c1 (stereo not drawn)	nt	nt	-8%	1%	1.4µM*
C=C(C)CSc1nc2nc(C)c(Br)cc2[nH]1	0%	14µM*	22%[38.3 µM]	-4%	-7%
O=C1CC(N2CCN(c3ccccn3)CC2)C(=O)N1CC(c1ccccc1)c1ccccc1 (stereo not drawn)	?	-27%	18%	-1%	3.2µM*
Cc1ccc(-n2nnnc2SCC(=O)N2CC(=O)Nc3ccccc32)cc1	-9%	?	66%[38.3 µM]	0%	11µM*
O=C(O)CC1SC(=Nc2ccccc2)N(c2ccccc2)C1=O (stereo not drawn)	15%	-6%	17%[38.3 µM]	2%	-2%
N#CC1=C(S)N(c2ccccc2)C(c2ccc(-c3cccc(Cl)c3)o2)NC1=O (stereo not drawn)	0%	32µM*	-8%	6%	?
Cn1c(N2CCN(C(=O)NCc3ccccc3)CC2)nc2ccccc21	12%	-8%	-10%[38.3 µM]	-2%	4µM*
CCOc1ccc(NC(=S)NNC(=S)Nc2cccc(C(F)(F)F)c2)cc1	nt	nt	nt	nt	1.3µM*
O=C(CSc1ncnc2c1oc1ccccc12)OCc1ccccc1	4%	?	-6%[38.3 µM]	-1%	2%
CCC1(CC)NC(=O)N(CC(=O)OCn2nnc3ccccc3c2=O)C1=O	4%	-22%	-9%[38.3 µM]	4%	13µM*
Cc1ccc(S(=O)(=O)Nc2ccnc(-c3cccnc3)n2)cc1	nt	nt	0%	7%	0%

Screening data: PubChem BioAssay, National Center for Advancing Translational Sciences (NCATS)
